In PubChem BioAssay:
For some assays here: Measured potencies and affinities stand elsewhere. The source made the active and inactive calls. Unless noted, no rule for the calls is given here.

Each compound was assayed against Protein kinase 7 (PK7), Plasmodium falciparum 3D7 (PF3D7_0213400) (UniProt Q7YTF7) (assay: inhibition of Plasmodium PK7 catalytic activity – biochemical, TCAMS antimalarial set, Kinase-Glo luminescence (AID 1159587)). Conditions: recombinant PfPK7, Kinase-Glo ATP depletion luminescence.
Chain of Protein kinase 7 (PK7), Plasmodium falciparum 3D7 (PF3D7_0213400) (Q7YTF7 1-343): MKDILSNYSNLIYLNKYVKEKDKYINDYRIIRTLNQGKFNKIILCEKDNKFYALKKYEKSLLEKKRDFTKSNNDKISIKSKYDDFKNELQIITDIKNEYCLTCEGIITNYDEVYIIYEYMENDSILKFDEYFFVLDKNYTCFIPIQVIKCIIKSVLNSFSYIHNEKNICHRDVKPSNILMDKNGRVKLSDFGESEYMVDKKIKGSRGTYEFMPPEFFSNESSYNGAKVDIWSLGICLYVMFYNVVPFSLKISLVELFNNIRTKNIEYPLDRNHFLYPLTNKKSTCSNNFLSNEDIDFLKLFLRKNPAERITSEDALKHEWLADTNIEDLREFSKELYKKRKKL

outcome, inactive:
OCCCCCCNc1ccnc2[nH]c3ccc(I)cc3c12, COc1cccc2cc(C(=O)N[C@@H](CC(C)C)C(=O)N[C@H](/C=N/N3C(=O)CN(Cc4ccccc4)C3=O)CCc3ccccc3)oc12, O=C(Cn1c2ccccc2c(=O)c2ccc(Cl)cc21)Nc1ccc(C(F)(F)F)cc1, CCc1cc([C@H]2O[C@@H](n3cnc4c(NCC(c5ccccc5)c5ccccc5)nc(NCCNc5ccccn5)nc43)[C@H](O)[C@@H]2O)on1, O=S(=O)(NCCN1CCCC1)c1ccc(-c2cccc(CNC3Cc4ccccc4C3)c2)cc1F, O=C(Cn1c(=O)oc2ccccc21)N1CCC(n2c(=O)n(CCCN3CCOCC3)c3ccccc32)CC1, Cc1cccc(NC(=O)c2cnc(N3CCN(c4ccncc4)CC3)c(Cl)c2)c1, COc1ccc2nc(C)cc(NN=Cc3ccccc3)c2c1, CN(C)S(=O)(=O)c1ccc(Nc2nc(NCCC3C=NC=N3)nc3cc[nH]c(=O)c23)cc1 (stereo not given), O=C(/C=C/c1ccc(C(F)(F)F)cc1)NCCCCCN1CCN(C(=O)Nc2ccc(Cl)cc2)CC1, Cc1cc(N[C@@H](Cc2ccccc2)C(=O)NCc2cccc(F)c2)nc(NCCOc2ccccc2)n1, Cc1cc(C)c(O)c(-c2cc(C(=O)Nc3ccc(S(=O)(=O)N4CC(C)OC(C)C4)cc3)[nH]n2)c1 (stereo not given), Oc1ccc(Nc2nc(NCC3CCCO3)c3ccccc3n2)cc1 (stereo not given), CCOC(=O)c1cn(CC)c2cc(O[C@H]3CCN(C(=O)OC(C)(C)C)C3)ccc2c1=O, OC(COc1ccccc1-c1nc2ccccc2o1)CN1CCCN(CCc2ccccc2)CC1 (stereo not given), CCC(C)NS(=O)(=O)c1ccc2nc(Nc3ccc(C)cc3)n([C@H](C)C(C)(C)C)c2c1 (stereo not given in full), CC(C)CNC(=O)c1cncc(-c2cccc(CNC3Cc4ccccc4C3)c2)c1, COc1ccc2nccc([C@@H](O)CN3CCC(NC(=O)c4ccc(Oc5ccccc5)cc4)CC3)c2c1, CC(C)c1ccc(CN2CCC(CNC(=O)c3cc(-c4cccc(F)c4)cs3)C2)cc1 (stereo not given), COc1ccc2[nH]c(C(=O)Nc3ccc4nc(-c5ccccc5)[nH]c4c3)cc2c1, Cc1cc(NC(c2ccc(Cl)cc2)c2ccc3cccnc3c2O)no1 (stereo not given), Clc1ccc(CNC2CCN(CC3CCCCC3)CC2)cc1, CS(=O)(=O)c1cccc2sc(N3CCN(C(=O)c4ccc([N+](=O)[O-])o4)CC3)nc12, CCOC(=O)c1ccc(NC(=O)N(Cc2ccc(-c3cccc(CN4CCNCC4)c3)cc2)C2CCN(Cc3ccccc3)CC2)cc1, CCCCOc1ccc(N2C(N)=NC(N)=NC2(C)C)cc1, O=C(/C=C/c1ccc(Cl)c(Cl)c1)NCCCCCCN1CCN(C(=O)Nc2ccc(Cl)c(C(F)(F)F)c2)CC1, CCCCNC(=O)C(C)NC(=O)c1ccc(O)c(-c2ccc(Cl)c(Cl)c2)c1 (stereo not given), N#Cc1ccc2c(c1)CCN(CCC1CCC(NC(=O)c3cc4cccc([N+](=O)[O-])c4[nH]3)CC1)C2 (stereo not given), Cc1cccc(-c2nn(-c3ccccc3)c3[nH]c(=O)c(CNC4CCCC4)cc23)c1, Cc1cc(NN=Cc2cccc(Cl)c2)c2ccccc2n1, COc1cc2c(c(Cl)c1OC)CCN(Cc1ccccc1)CC2c1ccc(NC(=O)C(F)(F)F)cc1 (stereo not given), COc1ccc2nccc([C@@H](O)CN3CCC(NC(=O)C(c4ccsc4)N4CCN(c5ccccc5OC)CC4)CC3)c2c1 (stereo not given in full), CN(C)CCCOc1cc(NC(=O)Nc2ccc(-c3ccncc3)c3ccccc23)ccc1I, O=C(/C=C/c1ccc(Cl)c(Cl)c1)NC1CCN(Cc2cccc(O)c2)CC1, COc1ccc2ncc(Cl)c(CCN3CC[C@@H](CNCc4cc5c(cn4)OCS5)C3)c2n1, NC1=NC(c2ccccc2)(c2ccccn2)C(=O)N1CCCc1ccccc1 (stereo not given), COc1ccc(-c2cccc(CNCc3ccc(F)cc3)c2)cc1S(=O)(=O)NCCN1CCCC1, CC(=O)Nc1cc(C(=O)Nc2cccc(-c3cccc(-c4nc5c(C)cccc5[nH]4)c3)c2)ccc1C, Nc1cc(-c2ccc(-c3cccs3)s2)nc2ccccc12, COc1cc2c(cc1S(=O)(=O)c1ccc(NC(=O)Nc3ccc(F)cc3)cc1)CCN(C)CC2

Each compound was assayed against Calcium-dependent protein kinase 4 (Plasmodium falciparum (isolate 3D7)) (UniProt Q8IBS5) (assay: PfCDPK4 kinase inhibitors, biochemical, TCAMS library (AID 1159588; cut-off not given, nearly all actives have IC50 up to about 0.91 µM)). Conditions: recombinant PfCDPK4, Kinase-Glo ATP depletion luminescence.
Chain of Calcium-dependent protein kinase 4 (Plasmodium falciparum (isolate 3D7)) (Q8IBS5 whole entry, looked up): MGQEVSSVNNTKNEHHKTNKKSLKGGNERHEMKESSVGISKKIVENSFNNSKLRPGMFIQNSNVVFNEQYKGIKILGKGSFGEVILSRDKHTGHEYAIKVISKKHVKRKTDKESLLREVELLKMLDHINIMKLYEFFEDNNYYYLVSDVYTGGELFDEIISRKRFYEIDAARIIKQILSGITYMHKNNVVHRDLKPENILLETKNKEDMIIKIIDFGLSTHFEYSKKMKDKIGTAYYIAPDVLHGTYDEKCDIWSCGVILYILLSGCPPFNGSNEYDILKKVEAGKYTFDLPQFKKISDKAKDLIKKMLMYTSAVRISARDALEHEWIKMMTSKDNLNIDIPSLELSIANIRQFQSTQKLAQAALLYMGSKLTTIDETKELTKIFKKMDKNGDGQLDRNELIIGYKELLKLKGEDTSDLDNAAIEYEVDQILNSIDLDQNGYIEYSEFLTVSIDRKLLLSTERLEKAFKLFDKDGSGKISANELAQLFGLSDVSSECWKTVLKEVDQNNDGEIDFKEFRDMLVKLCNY

outcome, inactive:
OCCCCCCNc1ccnc2[nH]c3ccc(I)cc3c12, COc1cccc2cc(C(=O)N[C@@H](CC(C)C)C(=O)N[C@H](/C=N/N3C(=O)CN(Cc4ccccc4)C3=O)CCc3ccccc3)oc12, O=C(Cn1c2ccccc2c(=O)c2ccc(Cl)cc21)Nc1ccc(C(F)(F)F)cc1, CCc1cc([C@H]2O[C@@H](n3cnc4c(NCC(c5ccccc5)c5ccccc5)nc(NCCNc5ccccn5)nc43)[C@H](O)[C@@H]2O)on1, O=S(=O)(NCCN1CCCC1)c1ccc(-c2cccc(CNC3Cc4ccccc4C3)c2)cc1F, O=C(Cn1c(=O)oc2ccccc21)N1CCC(n2c(=O)n(CCCN3CCOCC3)c3ccccc32)CC1, Cc1cccc(NC(=O)c2cnc(N3CCN(c4ccncc4)CC3)c(Cl)c2)c1, COc1ccc2nc(C)cc(NN=Cc3ccccc3)c2c1, CN(C)S(=O)(=O)c1ccc(Nc2nc(NCCC3C=NC=N3)nc3cc[nH]c(=O)c23)cc1 (stereo not given), O=C(/C=C/c1ccc(C(F)(F)F)cc1)NCCCCCN1CCN(C(=O)Nc2ccc(Cl)cc2)CC1, Cc1cc(N[C@@H](Cc2ccccc2)C(=O)NCc2cccc(F)c2)nc(NCCOc2ccccc2)n1, Cc1cc(C)c(O)c(-c2cc(C(=O)Nc3ccc(S(=O)(=O)N4CC(C)OC(C)C4)cc3)[nH]n2)c1 (stereo not given), Oc1ccc(Nc2nc(NCC3CCCO3)c3ccccc3n2)cc1 (stereo not given), CCOC(=O)c1cn(CC)c2cc(O[C@H]3CCN(C(=O)OC(C)(C)C)C3)ccc2c1=O, OC(COc1ccccc1-c1nc2ccccc2o1)CN1CCCN(CCc2ccccc2)CC1 (stereo not given), CCC(C)NS(=O)(=O)c1ccc2nc(Nc3ccc(C)cc3)n([C@H](C)C(C)(C)C)c2c1 (stereo not given in full), CC(C)CNC(=O)c1cncc(-c2cccc(CNC3Cc4ccccc4C3)c2)c1, COc1ccc2nccc([C@@H](O)CN3CCC(NC(=O)c4ccc(Oc5ccccc5)cc4)CC3)c2c1, CC(C)c1ccc(CN2CCC(CNC(=O)c3cc(-c4cccc(F)c4)cs3)C2)cc1 (stereo not given), COc1ccc2[nH]c(C(=O)Nc3ccc4nc(-c5ccccc5)[nH]c4c3)cc2c1, Cc1cc(NC(c2ccc(Cl)cc2)c2ccc3cccnc3c2O)no1 (stereo not given), Clc1ccc(CNC2CCN(CC3CCCCC3)CC2)cc1, CS(=O)(=O)c1cccc2sc(N3CCN(C(=O)c4ccc([N+](=O)[O-])o4)CC3)nc12, CCOC(=O)c1ccc(NC(=O)N(Cc2ccc(-c3cccc(CN4CCNCC4)c3)cc2)C2CCN(Cc3ccccc3)CC2)cc1, CCCCOc1ccc(N2C(N)=NC(N)=NC2(C)C)cc1, O=C(/C=C/c1ccc(Cl)c(Cl)c1)NCCCCCCN1CCN(C(=O)Nc2ccc(Cl)c(C(F)(F)F)c2)CC1, CCCCNC(=O)C(C)NC(=O)c1ccc(O)c(-c2ccc(Cl)c(Cl)c2)c1 (stereo not given), N#Cc1ccc2c(c1)CCN(CCC1CCC(NC(=O)c3cc4cccc([N+](=O)[O-])c4[nH]3)CC1)C2 (stereo not given), Cc1cccc(-c2nn(-c3ccccc3)c3[nH]c(=O)c(CNC4CCCC4)cc23)c1, Cc1cc(NN=Cc2cccc(Cl)c2)c2ccccc2n1, COc1cc2c(c(Cl)c1OC)CCN(Cc1ccccc1)CC2c1ccc(NC(=O)C(F)(F)F)cc1 (stereo not given), COc1ccc2nccc([C@@H](O)CN3CCC(NC(=O)C(c4ccsc4)N4CCN(c5ccccc5OC)CC4)CC3)c2c1 (stereo not given in full), CN(C)CCCOc1cc(NC(=O)Nc2ccc(-c3ccncc3)c3ccccc23)ccc1I, O=C(/C=C/c1ccc(Cl)c(Cl)c1)NC1CCN(Cc2cccc(O)c2)CC1, COc1ccc2ncc(Cl)c(CCN3CC[C@@H](CNCc4cc5c(cn4)OCS5)C3)c2n1, NC1=NC(c2ccccc2)(c2ccccn2)C(=O)N1CCCc1ccccc1 (stereo not given), COc1ccc(-c2cccc(CNCc3ccc(F)cc3)c2)cc1S(=O)(=O)NCCN1CCCC1, CC(=O)Nc1cc(C(=O)Nc2cccc(-c3cccc(-c4nc5c(C)cccc5[nH]4)c3)c2)ccc1C, Nc1cc(-c2ccc(-c3cccs3)s2)nc2ccccc12, COc1cc2c(cc1S(=O)(=O)c1ccc(NC(=O)Nc3ccc(F)cc3)cc1)CCN(C)CC2
